We go through 40 molecules from PubChem BioAssay (NCATS).

Molecules are shown by their SMILES. Inconclusive results are not listed. Calls of active or inactive are those of the source. The call rests on the fitted dose curve; in most records, active means well fitted curve in the direction sought with a large enough effect; inconclusive means small, poorly fitted or top-dose-only effect, or effect the other way, or another doubt; inactive means no such curve, though single readings can be large or run the other way.

The nature of this experiment: qHTS Assay for Identification of Small Molecule Agonists for NFkB Signaling Pathway. (AID 624478). As to conditions: NFkB pathway reporter cell assay, agonist mode, cells co-stimulated with 10 pM TNF alpha; series mostly up to 46.1 µM. As for the experimental part: The TNF alpha/NFkB signaling pathway was assayed in NFkB-bla cells (Invitrogen), a ME-180 cervical carcinoma line containing a stably integrated beta-lactamase reporter gene controlled by a NFkB response element. This reporter is induced by TNF alpha at 10 pM EC50 and inhibited by the proteosome inhibitor MG-132 at approximately 100 nM IC50. The assay was screened at the EC50 of TNF alpha activation to identify activators of TNF alpha/NFkB signaling
Cells were trypsinized, washed in assay medium (AM, OPTI MEM with 0.5% fetal bovine serum, 0.1 mM nonessential amino acids, 1 mM sodium pyruvate, 10mM HEPES pH 7.3, 100U/ml penicillin, and 100 ug/ml streptomycin) and plated at 1000 cells/5 uL/well into black clear-bottom 1536 well plates. After an overnight incubation at 37 C and 5% CO2, 23 nL of compound were delivered by a pin tool, 1 uL of TNF alpha (10 pM final concentration in AM) was added and plates were incubated at 37 C for 5 hrs. One uL of LiveBLAzerTM detector mix (Invitrogen) was added, the plates incubated at room temperature for 2 hrs, and fluorescence intensity at 460 and 530 nm emission was measured at 405 nm excitation by an Envision (Perkin Elmer).
As to `COc1ccc2nc(S(=O)Cc3ncc(C)c(OC)c3C)[nH]c2c1` (stereo not given), the molecule was classed as inactive.
The entry for `Cc1ccc2c(c1)C(=O)[C@@]1(O)CCN(c3ccccc3)C1=N2` is “inactive”; for `CN(C(=O)c1ccc(F)cc1C(F)(F)F)C1CCN(c2nnc(-c3ccnn3C)c3ccccc23)CC1` it is “inactive”; for `OCCC#Cc1nc(-c2ccc(F)cc2)c(-c2ccncc2)n1CCCc1ccccc1` it is “inactive”.
As for `COc1ccc(-c2ccc3c(N4CCOCC4)nc(N4C[C@@H](C)O[C@@H](C)C4)nc3n2)cc1CO`, the entry is “inactive”; as for `Cc1ccc(-n2nc(C(C)(C)C)cc2NC(=O)Nc2ccc(OCCN3CCOCC3)c3ccccc23)cc1`, “inactive”.
As for `C/C(=C\C(=O)Nc1ccccc1C(=O)O)c1ccc2ccccc2c1`, the entry is “inactive”; as for `CCCS(=O)(=O)Nc1ccc(F)c(C(=O)c2c[nH]c3ncc(-c4ccc(Cl)cc4)cc23)c1F`, “inactive”; as for `COc1cccc2cc(-c3nc(C4CCC(C(=O)O)CC4)n4ncnc(N)c34)[nH]c12` (stereo not given), “inactive”.
For `CC[C@H](Nc1ncnc2nc[nH]c12)c1nc2cccc(F)c2c(=O)n1-c1ccccc1`, the call was inactive.
Take `C[C@]1(c2nc3c(C(N)=O)cccc3[nH]2)CCCN1`: the outcome was inactive.
As for `Cc1cc(SCc2sc(-c3ccc(C(F)(F)F)cc3)nc2C)ccc1OCC(=O)O`, the entry is “inactive”; as for `CCCn1c(=O)c2[nH]c(C34CC5CC3C[C@@H](C5)C4)nc2n(CCC)c1=O`, “inactive”.
The entry for `Oc1cccc(-c2nc(N3CCOCC3)c3oc4ncccc4c3n2)c1` is “inactive”; for `CC(=O)NC(C)c1ccc(Oc2ccc(OC(C)C)cc2)cc1` (stereo not given) it is “inactive”.
The entry for `CCc1ccc(CCOc2ccc(CC3SC(=O)NC3=O)cc2)nc1` (stereo not given) is “inactive”.
For `C[C@]12CC[C@H](O)CC1=CC[C@@H]1[C@H]2CC[C@]2(C)C(c3cccnc3)=CC[C@H]12`, the outcome was inactive.
As for `CN([C@@H](Cc1ccc(OS(=O)(=O)c2cccc3cnccc23)cc1)C(=O)N1CCN(c2ccccc2)CC1)S(=O)(=O)c1cccc2cnccc12`, the entry is “inactive”; as for `CCC(C)N(C)C(=O)c1cc2ccccc2c(-c2ccccc2Cl)n1` (stereo not given), “inactive”.
As for `CCCS(=O)(=O)Nc1ccc(F)c(C(=O)c2c[nH]c3ncc(Cl)cc23)c1F`, the entry is “inactive”.
Take `CCN(CCCO)CCCOc1ccc2c(Nc3cc(CC(=O)Nc4cccc(F)c4)[nH]n3)ncnc2c1`: the result was inactive.
Take `COc1ccc(CCN2CCN(CCCc3ccccc3)CC2)cc1OC`: the result was inactive.
As for `CCCc1nc2c(C)cc(-c3nc4ccccc4n3C)cc2n1Cc1ccc(-c2ccccc2C(=O)O)cc1`, the entry is “inactive”; as for `O=c1ncn2nc(Sc3ccc(F)cc3F)ccc2c1-c1c(Cl)cccc1Cl`, “inactive”.
As for `Cc1[nH]c(=O)c(C#N)cc1-c1ccc2nccn2c1`, the entry is “inactive”; as for `O=C(C=Cc1ccc(/C=C/C(=O)Nc2ccc(C3=NCCN3)cc2)cc1)Nc1ccc(C2=NCCN2)cc1`, “inactive”.
The entry for `Nc1nc2[nH]cc(CCc3ccc(C(=O)N[C@@H](CCC(=O)O)C(=O)O)cc3)c2c(=O)[nH]1` is “inactive”; for `O=C(c1cc(Cc2n[nH]c(=O)c3ccccc23)ccc1F)N1CCN(C(=O)C2CC2)CC1` it is “inactive”; for `N#CC[C@H](C1CCCC1)n1cc(-c2ncnc3[nH]ccc23)cn1` it is “inactive”.
As to `Cn1cc(-c2ccc3nnc(C(F)(F)c4ccc5ncccc5c4)n3n2)cn1`, the molecule was classed as inactive.
As for `COc1ccc(CC2=NN3C([C@@H](CCc4ccccc4)[C@@H](C)O)=NC(C)C3C(=O)N2)cc1OC` (stereo not given in full), the entry is “inactive”.
Regarding `Cc1cc2c(C(C)C)c(O)c(O)c(C=O)c2c(O)c1-c1c(C)cc2c(C(C)C)c(O)c(O)c(C=O)c2c1O`, the molecule was called inactive.
On to `COc1ccccc1-c1cccc(-c2c(O)c3cc(C#N)c(Cl)cc3[nH]c2=O)c1`, for which the outcome was inactive.
The entry for `O=C1CCCC2=C1C(c1[nH]ncc1Cl)N=C(Nc1nc3ccccc3o1)N2` (stereo not given) is “inactive”; for `CCOc1cc(C(=O)Nc2ccc(Cl)c(-c3nc4ccccc4[nH]3)c2)cc(OCC)c1OCC` it is “inactive”.
Consider `Nc1nc2ccc(OC(F)(F)F)cc2s1`, for which the result was inactive.
The entry for `Cc1c(CCOc2ccc(C(=O)O)cc2)c2cc(Cl)ccc2n1C(c1ccccc1)c1ccccc1` is “inactive”; for `COc1cc(Nc2ncc3c(n2)-c2ccc(Cl)cc2C(c2c(F)cccc2OC)=NC3)ccc1C(=O)O` it is “inactive”.
The entry for `COc1cc(F)c(F)c(Nc2ccc(I)cc2F)c1NS(=O)(=O)C1(C[C@H](O)CO)CC1` is “inactive”; for `S=C(NCc1ccc2c(c1)OCO2)N1CCN(c2ncnc3c2oc2ccccc23)CC1` it is “inactive”.
